For eight compounds, growth results are on record in PubChem BioAssay (NCI).

Molecules are shown by their SMILES. This is part of a sample that, as a whole, favours compounds with a hit. Of some 83,000 tested, about 20% had one in any assay.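 The test compound was applied at a single concentration to cells in 96-well plates for 48 hours, and percent growth was recorded.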 A number with no mark means an inactive call. The source made the active and inactive calls. Rule for the calls: active = growth percent below 10; inactive = the rest. Starred links: 1 amine or outer side, 2 acyl side, 3 side chain; linkers in the order of their positions; H or OH if unused. Positions of bridges follow the written chain, without caps; N, C: chain ends. Non-standard residues stand in square brackets, D forms with d. Residues, ends and D or L forms follow the SMILES beside them. Chains are numbered I, II in the order given. Actinocin(9to1) = Cc1c2oc3c(C)ccc(C(=O)[*:1])c3nc-2c(C(=O)[*:2])c(N)c1=O; aThr = C[C@H](O)[C@H](N)C(=O)O; NMeV = CN[C@H](C(=O)O)C(C)C; Sar = CNCC(=O)O

Test systems include SR leukemia; RPMI-8226 leukemia; OVCAR-5 ovarian; OVCAR-4 ovarian; SK-OV-3 ovarian; IGROV1 ovarian; OVCAR-3 ovarian; HS 578T breast; NCI/ADR-RES ovarian.
Common to all, as to assay: NCI-60 one-dose screen, 48 h (100 = growth as untreated, 0 = no growth, -100 = all killed)
The subject of the next assay is OVCAR-8 ovarian. To be noted: 10 µM.

For `S=c1[nH]nc(Cc2ccccc2)c(=S)[nH]1`, the growth in the assay with SR leukemia (10 µM) is 94.7%; in the assay on RPMI-8226 leukemia (10 µM), 97.2%; in the assay on OVCAR-8 ovarian, 104%; in the assay with OVCAR-5 ovarian (10 µM), 107%; with OVCAR-4 ovarian (10 µM) it was 98%; with SK-OV-3 ovarian (10 µM) it was 99.6%. Moreover, the growth in the assay on IGROV1 ovarian (10 µM) was 102%; in the assay with OVCAR-3 ovarian (10 µM) it was 95.4%; with HS 578T breast (10 µM) it was 101%; in the assay on NCI/ADR-RES ovarian (10 µM), 100%.

For `CCCCCCCCCCCCCCCCCN`, the growth with SR leukemia (10 µM) was 57.8%; in the assay on RPMI-8226 leukemia (10 µM), 107%; in the assay with OVCAR-8 ovarian it was 104%; with OVCAR-5 ovarian (10 µM) it was 106%; with OVCAR-4 ovarian (10 µM), 102%; with SK-OV-3 ovarian (10 µM), 96.8%. Moreover, the growth in the assay with IGROV1 ovarian (10 µM) was 107%; in the assay with OVCAR-3 ovarian (10 µM), 108%; with HS 578T breast (10 µM), 103%; in the assay with NCI/ADR-RES ovarian (10 µM), 115%.

Consider `O=C(/C(=C/c1ccccc1)CBr)c1ccccc1`, for which the growth in the assay with SR leukemia (10 µM) was -0.723% (active); in the assay on RPMI-8226 leukemia (10 µM) it was 16.9%; in the assay on OVCAR-8 ovarian, 86.1%; with OVCAR-5 ovarian (10 µM), 122%; in the assay on OVCAR-4 ovarian (10 µM), 80.3%; with SK-OV-3 ovarian (10 µM), 112%. For the same compound, the growth in the assay on IGROV1 ovarian (10 µM) was 90.9%; in the assay with OVCAR-3 ovarian (10 µM), 66.1%; in the assay with HS 578T breast (10 µM), 82.9%; in the assay with NCI/ADR-RES ovarian (10 µM), 81.4%.

As to `Cc1cc(NCCCN(C)C)c2ccc3c(ccc4c(NCCCN(C)C)cc(C)nc43)c2n1`, the growth is -11.3% (active) with RPMI-8226 leukemia (10 µM); -24.6% (active) in the assay with OVCAR-8 ovarian; -15.4% (active) in the assay with OVCAR-5 ovarian (10 µM); -33.7% (active) with OVCAR-4 ovarian (10 µM); -39.4% (active) with SK-OV-3 ovarian (10 µM); -73.4% (active) with IGROV1 ovarian (10 µM). The values for the growth with OVCAR-3 ovarian (10 µM), in the assay on HS 578T breast (10 µM) and with NCI/ADR-RES ovarian (10 µM) were -58.3% (active), -42.7% (active) and -10.4% (active), respectively.

`Cc1c2oc3c(C)ccc(C(=O)N[C@@H]4C(=O)N[C@H](C(C)C)C(=O)N5CCC[C@H]5C(=O)N(C)CC(=O)N(C)[C@@H](C(C)C)C(=O)O[C@H]4C)c3nc-2c(C(=O)N[C@@H]2C(=O)N[C@H](C(C)C)C(=O)N3CCC[C@H]3C(=O)N(C)CC(=O)N(C)[C@@H](C(C)C)C(=O)O[C@H]2C)c(N)c1=O` (I: [aThr][dV]P[Sar][NMeV] / II: [aThr][dV]P[Sar][NMeV]; ester I:1-I:C, II:1-II:C; linker I:N-II:N via Actinocin(9to1)): the growth is 14.8% in the assay with SR leukemia (0.0025 µM); 3.04% (active) in the assay with SR leukemia (10 µM); 3.42% (active) in the assay with RPMI-8226 leukemia (0.0025 µM); -21.3% (active) in the assay on RPMI-8226 leukemia (10 µM); 50.9% with OVCAR-5 ovarian (0.0025 µM); -66.1% (active) in the assay with OVCAR-5 ovarian (10 µM). For the same compound, the growth in the assay on OVCAR-4 ovarian (0.0025 µM) is 50.3%; in the assay with OVCAR-4 ovarian (10 µM) it was -8.21% (active); in the assay on SK-OV-3 ovarian (0.0025 µM), 92.8%; with SK-OV-3 ovarian (10 µM), 14.8%; in the assay on IGROV1 ovarian (0.0025 µM), 35.5%; in the assay on IGROV1 ovarian (10 µM), -27.7% (active). In addition, the growth with OVCAR-3 ovarian (0.0025 µM) is 70%; with OVCAR-3 ovarian (10 µM), 5.84% (active); with HS 578T breast (0.0025 µM), -10.9% (active); in the assay on NCI/ADR-RES ovarian (0.0025 µM) it was 96.7%; in the assay with NCI/ADR-RES ovarian (10 µM) it was -39.5% (active).

Take `Nc1ccc2cc(Br)c3ccccc3c2c1`: the growth was 57.5% in the assay with SR leukemia (10 µM); 40% with RPMI-8226 leukemia (10 µM); 84.8% with OVCAR-8 ovarian; 79.9% in the assay on OVCAR-5 ovarian (10 µM); 56.7% with OVCAR-4 ovarian (10 µM); 81.1% with SK-OV-3 ovarian (10 µM). For the same compound, the growth with IGROV1 ovarian (10 µM) is 82.2%; with OVCAR-3 ovarian (10 µM) it was 74.6%; with NCI/ADR-RES ovarian (10 µM), 67.2%.

Take `N#C/C(=C1C=C/C(=N\O)C(Cl)=C\1)c1ccccc1`: the growth in the assay on RPMI-8226 leukemia (10 µM) is 27.3%; in the assay with OVCAR-8 ovarian it was 43.2%; with OVCAR-5 ovarian (10 µM), 64%; with OVCAR-4 ovarian (10 µM) it was 57%; in the assay on SK-OV-3 ovarian (10 µM), 37.5%; in the assay on IGROV1 ovarian (10 µM) it was 53%. Besides, the growth in the assay with OVCAR-3 ovarian (10 µM) was 39.6%; with HS 578T breast (10 µM), 56.2%; in the assay with NCI/ADR-RES ovarian (10 µM), 34%.

As to `CN1CCN(c2ccc3nc(-c4ccc5nc(-c6ccc(O)cc6)[nH]c5c4)[nH]c3c2)CC1`, the growth with SR leukemia (10 µM) was 67%; with RPMI-8226 leukemia (10 µM), 107%; in the assay on OVCAR-5 ovarian (10 µM), 61.9%; in the assay with OVCAR-4 ovarian (10 µM) it was 89.8%; with SK-OV-3 ovarian (10 µM), 84.4%; in the assay with IGROV1 ovarian (10 µM), 112%. Also, the growth in the assay on OVCAR-3 ovarian (10 µM) was 66.4%; with NCI/ADR-RES ovarian (10 µM) it was 130%.
